Screening results as filed in PubChem BioAssay.
Shown are actives, neighbours in structure and some others; about 27% of the full set was active somewhere.
CYP2C9 inh = blockers of cytochrome P450 2C9 activity – biochemical, luminescence, ADME assay, primary screen; P11712; CYP2C9 Supersomes, luciferin-H conversion; inhibition, % at 5 µM; actives 20% (n = 96,000); AID 777, 2007;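 active means blocking of liver enzyme CYP2C9 beyond about 50% at 5 µM, limit read from the data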
CYP2C19 inh = blockers of cytochrome P450 2C19 activity – biochemical, luminescence, ADME assay, primary screen; CYP2C19 Supersomes, luciferin-H EGE luminescence, 30 min; actives 21% (n = 96,000); AID 778, 2007; inhibition, % at 5 µM;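 active means CYP2C19 inhibition above a set limit at 5 µM in the primary screen, cut at about 50% in these data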;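 further: plate controls were negative control wells for no effect and 2.5 mM tranylcypromine positive control for full effect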
CYP2C9 activ = human CYP2C9 activators, primary screen, biochemical, luminescence. Cytochrome P450 2C9 (Homo sapiens), P11712. recombinant CYP2C9, luciferin-H conversion; active compounds read high; factor 1 = untreated enzyme, 0 = blocked. activation factor at 5 µM. actives 1.4% (n = 96,000);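 active means activation factor of 2 or more for CYP2C9 at a 5 µM dose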;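 further: 0 = sulfaphenazole-blocked wells and 1 = vehicle-only wells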
sEH activator = soluble epoxide hydrolase activators, primary screen, biochemical, human sEH; purified human sEH enzymatic activity, activator screen; activation, % at 2 µM; actives 0.04% (n = 91,000); AID 717, 2007; in the data active means activation above about 37%
Target sequence (P34913 whole entry, looked up): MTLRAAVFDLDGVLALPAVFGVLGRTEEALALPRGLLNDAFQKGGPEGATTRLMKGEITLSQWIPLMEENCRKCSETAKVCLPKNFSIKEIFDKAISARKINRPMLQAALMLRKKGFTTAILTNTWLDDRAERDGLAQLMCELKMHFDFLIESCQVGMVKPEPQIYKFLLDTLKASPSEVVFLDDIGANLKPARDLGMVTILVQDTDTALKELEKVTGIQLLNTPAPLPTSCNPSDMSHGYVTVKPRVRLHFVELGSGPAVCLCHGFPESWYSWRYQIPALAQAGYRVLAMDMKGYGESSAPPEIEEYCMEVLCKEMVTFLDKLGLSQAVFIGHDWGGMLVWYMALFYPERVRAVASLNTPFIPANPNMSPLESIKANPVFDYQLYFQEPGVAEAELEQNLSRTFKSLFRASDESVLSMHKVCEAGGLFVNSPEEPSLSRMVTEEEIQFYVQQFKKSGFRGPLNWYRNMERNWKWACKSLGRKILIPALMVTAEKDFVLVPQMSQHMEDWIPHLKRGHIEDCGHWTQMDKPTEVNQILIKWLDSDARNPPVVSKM
sEH inhibitor = soluble epoxide hydrolase inhibitors, primary screen, biochemical, human sEH; Bifunctional epoxide hydrolase 2 (Homo sapiens), P34913; recombinant human sEH enzymatic activity assay; inhibition, % at 2 µM; actives 0.34% (n = 91,000); AID 707, 2007; in the data active means inhibition above about 80%
CYP2C19 act = human CYP2C19 activators, primary screen, biochemical, luminescence. Cytochrome P450 2C19 (Homo sapiens), P33261. recombinant CYP2C19, luciferin-H EGE luminescence; active compounds read high; 0 = fully inhibited enzyme, 1 = untreated enzyme. activation factor at 5 µM. 96,000 tested, under 10 active. AID 1025, 2008;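 active means activation factor of at least 2 at 5 µM in the primary screen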;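 further: 0 = wells with 2.5 mM tranylcypromine and 1 = vehicle-only wells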
* hit, by the source's call; x = not tested or not shown.

SMILES	CYP2C9 inh	CYP2C19 inh	CYP2C9 activ	sEH activator	sEH inhibitor	CYP2C19 act
CCOc1ccc(C(=O)Nc2ccc(NC(=O)c3ccco3)c(Cl)c2)cc1Cl	4	0	1	-17	18	1
COC(=O)c1cc(OC)c(OC)c(OC)c1N	-14	64*	1.1	x	x	0.4
COC(=O)C1=C(C)NC(C)=C(C(=O)OC)C1C1CC=CCC1 (configuration not stated)	x	x	x	4	2	x
Cc1cccc(C)c1OCCCCn1cnc2ccccc2c1=O	53*	19	0.5	-12	14	0.8
CCOC(=O)Cc1csc(NC(=O)C(C)(C)CC)n1	43	14	0.6	-6	4	0.9
O=C(c1ccc(S(=O)(=O)N2CCCCCC2)cc1)N1CCN(c2ccccn2)CC1	69*	8	0.3	2	1	0.9
COC(=O)C1=CN(CC2CCCO2)C=C(C(=O)OC)C1c1ccsc1 (configuration not stated)	52*	30	0.5	x	x	0.7
COc1cc(Nc2cc(C)nc3nc(C)nn23)cc(OC)c1OC	6	-13	0.9	x	x	1.1
N#C/C(C(=O)c1ccccc1)=C1/SC=C(N)N1c1ccccc1	92*	81*	0.1	-10	14	0.2
N#CC1=C(N)SC(N)=C(C#N)C1c1cccc(Oc2ccccc2)c1	92*	42	0.1	0	-1	0.6
Cc1ccc(-c2nc(SCC(=O)N(C)C3CCS(=O)(=O)C3)[nH]c2-c2ccc(C)cc2)cc1 (configuration not stated)	34	16	0.7	2	-3	0.8
COc1ccc(C2=NCN(c3ccc(C)cc3)C(=S)N2)cc1	-8	-15	1.1	4	-6	1.1
CC(C)(C)NC(=O)CSc1nnc(Cc2ccc3c(c2)OCO3)n1C1CCCCC1	10	9	0.9	12	-14	0.9
O=C(CCSc1nnc(-c2ccncc2)o1)Nc1ccc(Cl)cc1	84*	96*	0.2	x	x	0
COC(=O)COc1ccc(C(=O)OC)cc1	29	81*	0.7	-3	3	0.2
COc1cccc(CN(C(=O)c2ccco2)C(C(=O)NC2CCCC2)c2cccnc2)c1 (configuration not stated)	12	23	0.9	10	-9	0.8
CCNC(=O)C1CCCN1S(=O)(=O)c1ccc(C)cc1 (configuration not stated)	x	x	x	11	-5	x
Cc1nnc(OC(C)C)c2nn(-c3ccccc3F)c(C)c12	89*	51*	0.1	-11	14	0.5
CCCC(=O)Nc1nc2ccc(OCC)cc2s1	23	16	0.8	9	-9	0.8
CC1CCC(=C(C#N)c2nc(-c3cc4ccccc4oc3=O)cs2)CC1 (configuration not stated)	88*	37	0.1	1	-3	0.6
NC(=O)c1ccc(-n2nnnc2SCC(=O)Nc2ccccc2-c2ccccc2)cc1	24	37	0.8	1	0	0.6
COc1ccc(Cn2c(C)c(C)c(C#N)c2NC(=O)Nc2cccc(Cl)c2)cc1	19	3	0.8	1	0	1
CC(C)Oc1ccc(Cc2c(O)nc(NCCCN(C)C)[nH]c2=O)cc1	x	x	x	2	-2	x
COC(=O)c1nn(-c2ccc(OC)cc2)c(=O)cc1Oc1cccc(Cl)c1	0	12	1	2	-5	0.9
CCCCOc1cccc(OCCCC)c1C(=O)Nc1cc(C)on1	15	34	0.8	7	-10	0.7
SMILES	CYP2C9 inh	CYP2C19 inh	CYP2C9 activ	sEH activator	sEH inhibitor	CYP2C19 act
CNS(=O)(=O)c1cc(OCC(N)=O)c(C)cc1Cl	-140	-17	2.4*	1	2	1.2
NCCCCCc1nnc(SCc2cccc(Cl)c2)o1	32	65*	0.7	0	-2	0.4
CCOC(=O)c1nn(-c2cccc(OC)c2)c(-c2ccccc2)c1C(=O)c1ccccc1	49	47	0.5	6	-9	0.5
CC(C)C[C@H](NC(=O)OC(C)(C)C)C(=O)N/N=C/C1=Cc2ccccc2OC1C (some centres not stated)	42	8	0.6	1	-2	0.9
CCN(CC)S(=O)(=O)c1ccc(C(=O)Oc2ccc3c(c2)OCO3)cc1	-1	-4	1	18	-19	1
Cc1cc(C)n(C2CCCCC2OC(=O)c2ccccc2)n1 (configuration not stated)	19	53*	0.8	3	1	0.5
COc1ccc(OC)c(C2CC(=O)N3CN(c4ccccc4)CSC3=C2C#N)c1 (configuration not stated)	60*	41	0.4	-6	5	0.6
Clc1ccc(SCc2cn3ccsc3n2)cc1	-20	53*	1.2	-3	5	0.5
CSc1ccccc1C(=O)NCCSC(C)(C)C	-17	-16	1.2	10	-6	1.2
CCOC(=O)C1=NN(C(=O)Nc2ccc(OC)cc2)C2C(=O)N(c3cccc(C(F)(F)F)c3)C(=O)C12 (configuration not stated)	-6	6	1.1	6	-4	0.9
N#Cc1nc(Cc2cccc3ccccc23)oc1NCCCn1ccnc1	97*	98*	0	-1	0	0
O=C(CSc1ccccn1)Nc1cccc(NC(=O)CSc2ccccn2)n1	55*	13	0.4	14	-15	0.9
CCOc1ccccc1C1C(C#N)=C(N)Oc2cc(N)ccc21 (configuration not stated)	70*	76*	0.3	-2	-2	0.2
Cc1noc(C)c1C(=O)OCC(=O)c1cc(C)n(Cc2ccccc2Cl)c1C	87*	90*	0.1	x	x	0.1
O=C(CCn1ccc2ccccc21)Nc1ccc(N2CCOCC2)cc1	28	55*	0.7	1	2	0.4
COC(=O)c1ccc(Oc2nc(C(N)=O)cc(-c3ccccc3)n2)cc1	12	5	0.9	2	-5	1
Cc1ccc(C(=O)Nc2cccc(C(=O)NCc3ccco3)c2)cc1	83*	12	0.2	-5	8	0.9
Cc1c(O)ccc(C(=O)CN2C(=O)c3ccccc3C2=O)c1O	23	81*	0.8	1	2	0.2
CCOC(=O)CC(=O)CSc1nnc(Cn2c(=O)sc3ccccc32)n1C	0	2	1	20	-23	1
CCN(CC)S(=O)(=O)c1ccc2c(c1)c(=O)c(C(=O)NCCOC)cn2C	31	1	0.7	-6	9	1
CCOC(=O)C1=C(c2ccccc2)N=C2SCC(=O)N2C1c1ccc(OCC)c(OCC)c1 (configuration not stated)	18	0	0.8	2	-1	1
CS(=O)(=O)N(CC(=O)N1CCCCCC1)c1ccc2c(c1)OCCO2	-65	18	1.7	13	-15	0.8
